Compounds without any hit were thinned out: in the full panel of roughly 83,000, 20% have a hit.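 Each cell line was grown in a 96-well plate and treated with one concentration of compound for 48 hours. Values below 10 were considered active.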 The source made the active and inactive calls.

This test concerns HL-60(TB) leukemia. Put plainly: NCI-60 one-dose screen, 48 h (100 = growth as untreated, 0 = no growth, -100 = all killed). Conditions: 10 µM unless noted.
Regarding `C/C=C/C=N/NC(=S)Nc1ccccc1`, the growth is 81.7% (inactive).

As to `COc1ccc(C(=O)C2=CC(=O)C(=O)C2)cc1OC`, the growth was 110% (inactive).

For `C=C1CC[C@@H]2[C@](C)(COC(C)=O)[C@H](OC(C)=O)CC[C@@]2(C)[C@@H]1CC(Nc1ccc(S(=O)(=O)NC(C)=O)cc1)C1=CCOC1=O` (some centres undefined), the growth is -31.1% (active).

For the compound `Cc1onc(-c2c(F)cccc2Cl)c1-c1ncc(-c2ccc(Cl)cc2)o1`, the growth was 36.4% (inactive).

`C=C1C(=O)O[C@H]2[C@H]1CC/C(COC(=O)NCc1ccc(Cn3c(=O)sn(-c4ccc(I)cc4)c3=O)cc1)=C\CC[C@@]1(C)O[C@@H]21`: the growth was -32% (active).

With `N#C/C(=C/c1c(O)ccc2ccccc12)C(N)=O`, the growth is 103% (inactive).

With `COc1ccc(Oc2nc(NC3CCCC3)nc(Sc3ccc(OC)cc3)n2)cc1`, the growth was 48.3% (inactive).

Take `CCOC(=O)c1nc(Nc2ccc(C(C)=O)cc2)sc1C`: the growth is 95.5% (inactive).

For the compound `COc1cc(CSc2nc3ccc(C)cc3c(=O)n2Cc2ccccc2)cc(OC)c1OC`, the growth was 17% (inactive).

With `Nc1ccc(Oc2ccccc2)c(Cl)c1`, the growth is 119% (inactive).

For `C[C@@H]1N=C(c2ccc3ccccc3c2)Nc2nc3ccccn3c2C1=O`, the growth was -6.75% (active).

Regarding `N=C(N)c1ccc(OCCSCCOc2ccc(C(=N)N)cc2)cc1`, the growth is 77.9% (inactive).

For `Cc1ccc(S(=O)(=O)NCCCNc2nccc(-c3c(-c4ccccc4)nc4sccn34)n2)cc1`, the growth is -13.1% (active).

In the case of `Cc1cc(NCCN(C(C)C)C(C)C)nc(/N=C(\N)Nc2ccc(Cl)c(C(F)(F)F)c2)n1`, the growth was -87.9% (active).

For the origin of these results see PubChem BioAssay (NCI).
